Reference: PubChem BioAssay AID460 (PCMD, 2006)
Hit rate of the full screen: of about 58,000 compounds, about 100 (0.17%) were called active. Rule as the data show it: active = inhibition above about 45%; inactive = the rest. The full list was thinned out, with actives kept by preference.

These compounds were tested against Procathepsin L (Homo sapiens) (UniProt P07711) (assay: inhibitors of human cathepsin L, biochemical (AID 460;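 also: 0% = enzyme with no compound and 100% = no enzyme blank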)). Settings: purified cathepsin L, fluorogenic substrate, fluorescence; hits give high values;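 tested at 10 µM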.
Procathepsin L (Homo sapiens), sequence (P07711 114-288 limits assumed): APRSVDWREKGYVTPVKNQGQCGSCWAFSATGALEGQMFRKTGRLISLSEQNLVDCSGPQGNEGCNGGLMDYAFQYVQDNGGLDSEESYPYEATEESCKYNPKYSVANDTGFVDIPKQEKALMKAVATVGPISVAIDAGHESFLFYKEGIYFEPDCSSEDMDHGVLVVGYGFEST
Procathepsin L (Homo sapiens), sequence (P07711 292-333 limits assumed): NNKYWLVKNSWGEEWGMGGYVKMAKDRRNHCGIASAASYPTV

Structure (SMILES) | inhibition
O=C(c1ccc2c(c1)N(Cc1ccc(F)cc1)C(=O)CS2)N1CCOCC1 | -0.56% (inactive)
Cc1ccc(C)c(N(CC(=O)NCc2ccco2)C(=O)CCC(=O)Nc2ccccn2)c1 | -0.88% (inactive)
CCOC(=O)C1(C(F)(F)F)N=C(N(C)C)OC(N(C)C)=N1 | -0.15% (inactive)
Cc1ccc(OCC(O)CN2CCN(CC(O)COc3ccc(C)cc3Cl)CC2)c(Cl)c1 (stereo not drawn) | 24.6% (inactive)
O=C(c1ccccc1)c1ccc2nc(N3CCCCC3)c3nncn3c2c1 | -3.17% (inactive)
Cc1ccc(-c2nnn(CC(=O)N(CCO)C(C(=O)NC(C)(C)C)c3ccncc3)n2)cc1 (stereo not drawn) | -1.4% (inactive)
COCCn1c(=O)[nH]c2cc(C(=O)NCc3cccnc3)ccc2c1=O | 1.59% (inactive)
C=CCn1c2ccccc2c2nnc(SC(CC)C(=O)Nc3nc(C)c(C(=O)OCC)s3)nc21 (stereo not drawn) | -6.76% (inactive)
Clc1ccccc1CSc1nnc(-c2ccco2)c(-c2ccco2)n1 | 49.7% (active)
C=CCn1c(COc2ccccc2F)nnc1SCC(=O)N1CC(=O)Nc2ccccc21 | 2.58% (inactive)
CCC(=O)Nc1nc(OC)cc(OC)n1 | -4.97% (inactive)
COc1ccc(-c2nnc(SC(C)C#N)o2)cc1 (stereo not drawn) | 9.86% (inactive)
CC(C)Cc1nc(N2CCOCC2)c(C#N)c2c1CCC2 | -1.22% (inactive)
COc1cc(-c2nn3c(-c4cccc(C)c4)nnc3s2)cc(OC)c1OC | 0.7% (inactive)
CCOc1ccc(C(=O)Nc2ccncc2)cc1 | 21.4% (inactive)
c1ccc2c(c1)OCC(CNc1ncnc3nc[nH]c13)O2 (stereo not drawn) | 81.5% (active)
Cc1nnc(SCC(=O)N(C(C)C)C(C)C)nc1C | 6.66% (inactive)
CC(C)c1ccc(NS(=O)(=O)c2cn(C)c(=O)n(C)c2=O)cc1 | 12.5% (inactive)
Cn1c(/C(C#N)=C2/CCCCCN2)nc2ccccc21 | -2.23% (inactive)
CSCCC(NS(=O)(=O)/C=C/c1ccccc1)C(=O)N1CCC(C)CC1 (stereo not drawn) | 7.86% (inactive)
COC(=O)C(C)C1Sc2ccccc2NC1=O (stereo not drawn) | -1.59% (inactive)
Cc1cc2cc(CNC(=O)c3ccc(S(=O)(=O)N4CCOCC4)cc3)ccc2[nH]1 | 4.06% (inactive)
Cn1c(=O)n(CCc2ccccc2)c(=O)c2c1nc1n2CCCN1c1ccccc1 | 0.95% (inactive)
COCCNC(=O)C(C#N)c1nc2ccccc2nc1N1CCN(Cc2ccc3c(c2)OCO3)CC1 (stereo not drawn) | -9.53% (inactive)
Cc1c(C(=O)N2CC(C)OC(C)C2)sc2nc(-c3ccccc3)cn12 (stereo not drawn) | 23% (inactive)

Structure (SMILES) | inhibition
CCOC(=O)CCc1c(C)c2ccc(OCc3nn[nH]n3)c(C)c2oc1=O | -20.7% (inactive)
Cc1noc(C)c1C(=O)NC(C)c1ccc2c(c1)OCO2 (stereo not drawn) | 19.1% (inactive)
CCOC(=O)c1ccc(COC(=O)c2cc(=O)[nH]c3ccccc23)o1 | 2.07% (inactive)
COc1ccc(NC2CC(=O)N(C)C2=O)cc1 (stereo not drawn) | 4.64% (inactive)
Cc1cc(NC(=O)CCC2COc3ccccc3O2)no1 (stereo not drawn) | 0.43% (inactive)
CCN(Cc1ccccc1)C(=O)CSc1nc(C)cc2c1C(=O)OC2 | 5.38% (inactive)
Cc1cc(OCCN2CCCC2)ccc1C(C)C | 3.61% (inactive)
CCOc1cc(C)c(Cl)cc1S(=O)(=O)n1nnc2ccccc21 | 3.04% (inactive)
COCc1cc(C)nc(SCC(=O)Nc2cccc(C)c2)c1C#N | 10.9% (inactive)
Cc1ccc(C2CC(=O)NC(SCC(=O)OCc3ccccc3)=C2C#N)o1 (stereo not drawn) | 1.51% (inactive)
CCCOc1ccc(CN(CCO)CCO)cc1C(=O)OC | 8.62% (inactive)
COc1ccccc1-c1cc(C(=O)N2CCCCC2)no1 | -3.35% (inactive)
Cc1cc(Cl)c(S(=O)(=O)NCCC(=O)O)cc1OCC(N)=O | 4.48% (inactive)
CCOc1cccc(C(=O)Nc2cccnc2)c1 | -6.37% (inactive)
CCCN1CCN(CCCNC(=O)CN2C(=O)COc3ccccc32)CC1 | -8% (inactive)
CCOC(=O)C1CCc2nc3ccccc3c(=O)n21 (stereo not drawn) | 17.4% (inactive)
Cc1ccc(-n2nc3c(c2NC(=O)c2ccc4c(c2)OCO4)CSC3)c(C)c1 | -0.76% (inactive)
CC(C)NS(=O)(=O)c1ccc(OCC(=O)Nc2ccc3c(c2)OCCO3)cc1 | 16.4% (inactive)
O=C(O)C1CC=CCC1C(=O)NCCc1ccccc1 (stereo not drawn) | -8.83% (inactive)
CC12COC3(C(=O)Nc4ccc(Cl)cn4)CC1CCC32C (stereo not drawn) | 11.5% (inactive)
N#CNC1=NCN(CCc2ccccc2)CN1 | 17.9% (inactive)
CCOc1cccc(-c2nn3c(-c4ccccn4)nnc3s2)c1 | 20.7% (inactive)
CCOC(=O)C(CCOc1cccc(CC)c1)C(=O)OCC | 20.3% (inactive)
CC(=O)N1CC2(C)CN(C(C)=O)CC(C)(C1)C2=O | -7.32% (inactive)
O=C(NC12CC3CC(CC(C3)C1)C2)N1CCCC(CO)C1 (stereo not drawn) | 2.74% (inactive)

Structure (SMILES) | inhibition
c1ccc2[nH]c(-c3nc4ccccc4[nH]3)nc2c1 | 3.52% (inactive)
CN(CCCC(=O)Nc1nccs1)S(=O)(=O)c1ccc(Cl)cc1 | -4.71% (inactive)
CCC(=O)Nc1ccc(C(=O)CSc2nnc(CNc3ccc(Cl)cc3)o2)cc1OC | 9.8% (inactive)
Fc1ccc2[nH]c3c(N4CCN(Cc5ccc6c(c5)OCO6)CC4)ncnc3c2c1 | -9.64% (inactive)
COc1ccccc1N1CCN(C(=O)c2cc(-c3ccc(Cl)c(Cl)c3)on2)CC1 | 1.59% (inactive)
CCC1CCCCN1CCNS(=O)(=O)c1ccc2c(c1)CCN2C(C)=O (stereo not drawn) | 12.7% (inactive)
CCn1c(SCC(=O)Nc2nc3ccc(OC)cc3s2)nnc1-c1ccoc1C | 19.9% (inactive)
CC(C)n1c(C(O)c2ccccc2)nc2ccccc21 (stereo not drawn) | 2.15% (inactive)
O=c1cc(Cn2nnc(-c3ccc(Cl)cc3)n2)nc2sccn12 | 18.2% (inactive)
CCOC(=O)C1=C(C)NC(=O)N(C(C)=O)C1c1ccc(Cl)cc1 (stereo not drawn) | 12.8% (inactive)
C=CCN1C(=O)C(O)(CC(=O)c2ccc(Cl)cc2)c2ccccc21 (stereo not drawn) | 0.03% (inactive)
CCOC(=O)c1c(C)nc(-c2ccccc2)nc1NC(=O)C(C)C | 22.7% (inactive)
COc1ccc(OC)c2c(N)c(C#N)c(C(F)(F)C(F)(F)F)nc12 | -8.11% (inactive)
CC1CCN(Cc2nc3c(c(=O)n(C)c(=O)n3C)n2Cc2cccc3ccccc23)CC1 | 0.14% (inactive)
COc1ccc(CCNC(=O)CSc2nnc(CNC(=O)c3cccs3)o2)cc1OC | 3.37% (inactive)
CCS(=O)(=O)N1CCN(C(=O)c2cccs2)CC1 | 3.99% (inactive)
CCOC(=O)c1ccc(NC(=O)CSc2nnc(COc3ccccc3OC)n2C)cc1 | -5.46% (inactive)
CCOc1cc(/C=N/O)cc(Br)c1OC | 2.18% (inactive)
COc1ccc(OC)c(S(=O)(=O)N(C)CC(=O)N2CCN(c3ccccc3)CC2)c1 | -0.18% (inactive)
CC(NC(=O)Nc1ccccc1)c1ccccc1 (stereo not drawn) | 1.63% (inactive)
CCOC(=O)N1CCN(C(=O)CN(C2CCCCC2)S(C)(=O)=O)CC1 | -8.17% (inactive)
CCOc1cccc(=O)c2c(C)n(CC3CCCO3)c(C)c12 (stereo not drawn) | -0.25% (inactive)
O=C(CCN1C(=O)COc2ccccc21)NCCCN1CCN(c2ccc(F)cc2)CC1 | 5.08% (inactive)
O=C(CCCC(=O)N(CC(=O)NC1CCCC1)Cc1ccccc1Cl)Nc1ccccn1 | 9.21% (inactive)
COc1ccc(S(=O)(=O)Nc2ccc3c(c2)OCO3)cc1Cl | 3.1% (inactive)

Structure (SMILES) | inhibition
Cc1cnc(C(=O)OCC(=O)Nc2ccc(Cl)cc2Cl)cn1 | -0.6% (inactive)
CCC(C)n1[nH]c(=O)c2c(C)cc(C)nc21 (stereo not drawn) | 12.4% (inactive)
Cc1ccc(C(=O)Nc2ccc3c(c2)OCO3)cc1S(=O)(=O)N1CCCCC1 | 41.8% (inactive)
CCCCCCC(=O)N(O)C1CC(=O)N(c2ccccc2)C1=O (stereo not drawn) | -5.53% (inactive)
COc1ccc(C2CC(c3ccc(C)cc3)Nc3nc(N)nn32)cc1 (stereo not drawn) | -0.09% (inactive)
Nc1ccc(SCCN2C(=O)c3ccccc3C2=O)cc1 | 7.88% (inactive)
CCCC(C(=O)NCc1ccco1)N(C(=O)CNS(=O)(=O)c1ccccc1)C1CCCC1 (stereo not drawn) | 10.1% (inactive)
C[C@H](NC(=O)OC(C)(C)C)c1nnc(SCC(N)=O)o1 | 9.7% (inactive)
Cc1cc(C(F)(F)F)nn1-c1nc(-c2ccco2)cc(C(F)(F)F)n1 | 1.46% (inactive)
N#Cc1c(NC(=O)CCCN2C(=O)c3ccccc3C2=O)oc(-c2ccccc2)c1-c1ccccc1 | 4.96% (inactive)
Cc1ccc2nc3n(c(=O)c2c1)CCC3 | 14.4% (inactive)
N#Cc1c2c(c(N3CCN(CCO)CC3)n3c1nc1ccccc13)CCCC2 | 10.1% (inactive)
CCCC(=O)N1c2ccccc2NC2=C(C(=O)CCC2)C1c1ccc(F)cc1 (stereo not drawn) | 3.55% (inactive)
COC(=O)c1c(NC(=O)c2cccs2)sc2c1CCCC2 | -9.15% (inactive)
Cc1cccn2c(=O)c3cc(C#N)c(=O)n(CCCN4CCOCC4)c3nc12 | -56.6% (inactive)
OC(COc1cccc2ccccc12)CN1CCN(c2ccccn2)CC1 (stereo not drawn) | 7.74% (inactive)
Cc1cc(C)cc(NC(=O)N2CCC(NC(=O)c3ccc(F)cc3)CC2)c1 | 15.2% (inactive)
CCN(CC)CCCNC(=O)c1cc(-c2cccc(Cl)c2)on1 | 10.3% (inactive)
CC(C)CCNC(=O)C1CCCN(S(=O)(=O)c2ccc(F)cc2)C1 (stereo not drawn) | 9.49% (inactive)
Cc1nnc(NC(=O)CSc2nccn2-c2cccc(C)c2C)s1 | 3.56% (inactive)
CC1(C)CC(=O)C(C=NCc2cccnc2)=C(O)C1 | 3% (inactive)
COc1ccc2c(c1OC)C(=O)N(c1ncn[nH]1)C2 | 2.08% (inactive)
COc1ccc(-c2nc(CS(=O)CC(=O)NCc3ccccn3)c(C)o2)cc1 (stereo not drawn) | 32.3% (inactive)
